Measurements published in PubChem BioAssay (Tox21).
Inconclusive results are not listed. A number with no mark means an inactive call. Calls come from the whole dose curve; as a rule, active = well fitted cell-killing curve with a large enough effect in the repeat runs; inconclusive = weak or mixed curves, or effect the other way; inactive = flat fitted curve, though single readings scatter.

experiment: qHTS RealTime-Glo MT Cell Viability Assay in HepG2 cells - 0 hour (AID 1224889); conditions: RealTime-Glo luminescence; series mostly up to 76.8 µM; activity change, negative = cytotoxicity: at the top concentration; note: nearly all actives have a fitted effect of over 50% in size
Text: U.S. Tox21 Program National Center for Advancing Translational Sciences [NCATS] NIH Chemical Genomics Center [NCGC] U.S. Environmental Protection Agency [EPA] National Institutes of Environmental Health Sciences [NIEHS] National Toxicology Program [NTP] U.S. Food and Drug Administration [FDA] Tox21 Assay Overview: Measure of cell viability is critical in the cell-base assay. Analysis of cell viability is necessary for the characterization of cell responses to cytotoxic drugs and environmental stress. A RealTime-Glo MT Cell Viability Assay to monitor cell viability in real time of continues cell culture during 40 hours of compound treatment was used to screen Tox21 10K library compounds in HepG2 cells. The RealTime-Glo MT Cell Viability Assay is a nonlytic, homogeneous, bioluminescent method to measure cell viability in real time using a simple, plate-based method. The assay involves adding NanoLuc luciferase and a cell-permeant prosubstrate to cells in culture. Viable cells reduce the proprietary prosubstrate to generate a substrate for NanoLuc luciferase. This substrate diffuses from cells into the surrounding culture medium, where it is rapidly used by the NanoLuc Enzyme to produce a luminescent signal. The signal correlates with the number of viable cells, making the assay well suited for cytotoxicity studies.
Tox21 Assay Protocol Summary: The mixture of HepG2 cell suspension and reagents were dispensed at 600cells/6 ul/well in 1536-well tissue culture treated black solid bottom plates using a Multidrop dispenser. After the assay plates were incubated at a 37 C/5% CO2 incubator for 5 hours, 23 nL of compounds dissolved in DMSO, positive and negative controls was transferred to the assay plate by a pintool work station. The plates were incubated at 37 C for 40 hours. The luminescence intensity were measured at 0h, 8h, 16h, 24h, 32h and 40h time points using ViewLux plate reader during compound treatment.
% is set by controls: 0 for no effect and ±100 for the full control effect.

| SMILES | activity change, negative = cytotoxicity |
| --- | --- |
| COc1cccc(Br)c1 | 5.46% |
| CCCc1ccccc1O | 14.2% |
| C#CC(O)CCCCC (stereo not given) | 3.6% |
| NS(=O)(=O)c1cc2c(cc1C(F)(F)F)NC(Cc1ccccc1)NS2(=O)=O (stereo not given) | 8.77% [at 35.3 µM] |
| NC(=O)c1ncn([C@@H]2O[C@H](CO)[C@@H](O)[C@H]2O)c1O | -1.68% [at 35.3 µM] |
| CCOC(=O)Nc1ccc2c(c1)N(C(=O)CCN1CCOCC1)c1ccccc1S2 | -15.8% [at 35.3 µM] |
| Oc1ccc2c(c1)OC[C@@H](N1CCC(O)(c3ccc(F)cc3)CC1)[C@H]2O | 1.97% [at 35.3 µM] |
| CC1(C)OC(=O)Nc2ccc(Br)cc21 | 11.3% [at 35.3 µM] |
| CC1CCN(CCCC(=O)c2ccc(F)cc2)CC1 | 11.7% [at 35.3 µM] |
| CC(C)(O)C(=O)c1ccc(OCCO)cc1 | -0.36% |
| CC(C)c1cccc(O)c1 | 6.33% |
| Cc1c(F)cc2c(=O)c(C(=O)O)cn3c2c1CCC3C (stereo not given) | -1.01% [at 35.3 µM] |
| CC(C)N1C(=O)c2ccccc2C1=O | 7.26% |
| O=C1OC(=O)c2cc([N+](=O)[O-])ccc21 | -14.1% |
| O=C(O)c1ccccc1S | 8.04% [at 35.3 µM] |
| CCCCCC[C@@H](CCC)C(=O)O | 26% [at 35.3 µM] |
| CC(C)[N+](C)(C)CC(O)COc1cccc2ccccc12 (stereo not given) | -6.35% [at 35.3 µM] |
| NC1CCN(c2cccc(Cl)n2)CC1 | 16.5% [at 35.3 µM] |
| O=C1C(CCS(=O)c2ccccc2)C(=O)N(c2ccccc2)N1c1ccccc1 (stereo not given) | -11.3% [at 35.3 µM] |
| Cc1c(C)n(CCN(C)C)c2ccc(C(=O)OCCN(C)C)cc12 | -4% [at 35.3 µM] |

| SMILES | activity change, negative = cytotoxicity |
| --- | --- |
| CCN1CCN(c2cc3c(cc2F)c(=O)c(C(=O)O)cn3C2CC2)CC1 | 5.84% [at 35.3 µM] |
| CC(C=O)Cc1ccc(C(C)C)cc1 (stereo not given) | 0.207% |
| CC12CCC(CC1=O)C2(C)C (stereo not given) | 3.05% |
| CCCCCCCCCCCCCCC | 1.44% |
| CC(=O)CCc1ccc(O)cc1 | -0.211% |
| CSc1ccc(C=O)cc1 | 2.4% |
| O=S(=O)(O)c1ccccc1O | 2.15% |
| CC(C)CCCCCCN | 0% |
| OC[C@H]1O[C@@H]2O[C@H]3[C@H](O)[C@@H](O)[C@@H](O[C@H]4[C@H](O)[C@@H](O)[C@@H](O[C@H]5[C@H](O)[C@@H](O)[C@@H](O[C@H]6[C@H](O)[C@@H](O)[C@@H](O[C@H]7[C@H](O)[C@@H](O)[C@@H](O[C@H]8[C@H](O)[C@@H](O)[C@@H](O[C@H]9[C@H](O)[C@@H](O)[C@@H](O[C@H]1[C@H](O)[C@H]2O)O[C@@H]9CO)O[C@@H]8CO)O[C@@H]7CO)O[C@@H]6CO)O[C@@H]5CO)O[C@@H]4CO)O[C@@H]3CO | 8.9% [at 35.3 µM] |
| CCCCN(CCO)CCO | 10.5% |
| OCCCCCCO | 3.23% |
| CC(C)(C)N(CCO)CCO | 7.63% |
| CC(C)CCCC(C)NCCC(C)C (stereo not given) | -7.53% [at 35.3 µM] |
| CN(C)CCn1nnnc1SCC1=C(C(=O)O)N2C(=O)[C@@H](NC(=O)Cc3csc(N)n3)[C@H]2SC1 | 3.25% [at 35.3 µM] |
| COc1ccc(COC=O)cc1 | 1.68% |
| CC1=CC(=O)CCC1 | 1.24% |
| COc1ccc(N=[N+]([O-])c2ccc(OC)cc2)cc1 | -1.21% |
| OCCN1C[C@H](O)[C@@H](O)[C@H](O)[C@H]1CO | 12.1% [at 35.3 µM] |
| Cc1ccc(N)cc1[N+](=O)[O-] | 0.875% |
| CCCCCCCCCCCCI | 0.141% |
